This note sets out measurements from PubChem BioAssay (Tox21).

The structures appear in SMILES notation. Several values for one entry are separate records, joined by “and”; a condition that tells them apart may be missing. Equal values may be shown once. Results filed as inconclusive are left out. Values without a mark were called inactive. Activity calls are given as the source filed them. Calls follow the shape of the dose curve; as a rule, active = well fitted cell-killing curve with a large enough effect in the repeat runs; inconclusive = weak or mixed curves, or effect the other way; inactive = flat fitted curve, though single readings scatter.
% is scaled to controls: 0 for no effect and ±100 for the full control effect; potency is read from the fitted curve at half-maximal effect.

This assay in a line: Caspase-3/7 induction in HepG2 cells by small molecules, qHTS cell viability counter screen (AID 1346981). Also: nearly all actives have a fitted effect of over 30% in size. Conditions: CellTiter-Fluor fluorescence, 17 h; series mostly up to 92.4 µM; activity change, negative = cytotoxicity: at the top concentration. From the text:
U.S. Tox21 Program National Center for Advancing Translational Sciences [NCATS] NIH Chemical Genomics Center [NCGC] U.S. Environmental Protection Agency [EPA] National Institutes of Environmental Health Sciences [NIEHS] National Toxicology Program [NTP] U.S. Food and Drug Administration [FDA] Tox21 Assay Overview: Apoptosis is a process of programmed cell death and plays a central role in the development of multicellular organisms. It is a highly regulated process and induces cell death by activating caspases, which are the members of cysteine aspartic acid-specific protease (caspase) family. Caspases involved in apoptosis are classified by their mechanism of action as initiator caspases (caspase-2, -8, -9 and -10) and executioner caspases (caspase-3, -6, and -7). Inhibition of apoptosis results in number of cancers, autoimmune diseases, inflammatory diseases and viral infection. To identify small molecule compounds that induce apoptosis, a homogeneous, luminescent Caspase-Glo 3/7 assay was used. Wild type HepG2 cells were used to screen Tox21 libraries for identifying caspase-3/7 activity inducers. Also cytotoxicity of the compounds was tested in parallel by measuring the cell viability using CellTiter-Fluor assay system in the same wells.
Tox21 Assay Protocol Summary: HepG2 cells were dispensed at 2,000 per well in 5uL of culture medium into white solid bottom 1536-well plates (Corning Life Sciences, Corning, NY) using a Multidrop Combi (Thermo Scientific, Waltham, MA) dispenser. The assay plates were incubated at 37 C and 5% CO2 for 5hr, and then 23nL of compounds dissolved in DMSO and positive control were transferred using a Pintool station ([…], San Diego, CA). The assay plates were incubated at 37C and 5% CO2 for 17hr. For cytotoxicity read, after 16hr incubation at 37C, 1uL CellTiter-Fluor reagent (Promega Corporation, Madison, WI) was added to each well of the assay plates using Flying Reagent Dispenser (FRD, Aurora Discovery, San Diego, CA). After 1hr incubation at 37C and 5% CO2, the fluorescence signal was quantified using a ViewLux plate reader (PerkinElmer, Shelton, CT).
For `CCN1C(=O)c2ccccc2C1Nc1ccc(OCCN2CCCCC2)cc1` (stereo not given), the “activity change, negative = cytotoxicity” value is -3.53% [at 42.5 µM].

For `CCCC(=O)OCOC(=O)C1=C(C)NC(C)=C(C(=O)OC)C1c1cccc(Cl)c1Cl` (stereo not given), the “activity change, negative = cytotoxicity” value is -5.49% [at 42.5 µM].

On to `CCCCCCCCCCCCCC[N+](C)(C)Cc1ccccc1`, for which the Potency is 69.6 µM (active).

On to `O=C(O)[C@H](O)[C@@H](O)[C@H](O[C@@H]1O[C@H](CO)[C@H](O)[C@H](O)[C@H]1O)[C@H](O)CO`, for which the “activity change, negative = cytotoxicity” value was -1.86% [at 42.5 µM].

Turning to `CCCC[P+](C)(CCCC)CCCC`, the “activity change, negative = cytotoxicity” value was -14.8%.

Take `O=C(O)c1cc(N=Nc2ccc([N+](=O)[O-])cc2)ccc1O`: the Potency is 53.5 µM (active).

Take `CCCCC/C=C\C/C=C\CCCCCCCC(=O)O`: the “activity change, negative = cytotoxicity” value is -5.78%.

With `NC(=S)NC(N)=S`, the “activity change, negative = cytotoxicity” value is 9.78%.

In the case of `CN(C)CCN1CCN(c2cccc(Cl)c2)C1=O`, the “activity change, negative = cytotoxicity” value is -0.928% [at 42.5 µM].

Take `O=C(O)c1cc(O)c2ccccc2c1O`: the Potency is 9.69 µM (active).

Regarding `ClCCl`, the “activity change, negative = cytotoxicity” value is 0.251%.

`O=S(=O)(O)c1ccccc1/C=C/c1ccc(-c2ccc(/C=C/c3ccccc3S(=O)(=O)O)cc2)cc1`: the “activity change, negative = cytotoxicity” value was 14.6%.

In the case of `C1CCC(SSC2CCCCC2)CC1`, the “activity change, negative = cytotoxicity” value was 15.1%.

As to `CCCCCCCCCCCCOCCOCCOCCOCCOCCOCCOCCOCCOCCO`, the Potency is 29.8 µM (active).

As for `Nc1nc(-c2ccccc2)cs1`, the “activity change, negative = cytotoxicity” value is -0.768%.

As for `COC(C)=O`, the “activity change, negative = cytotoxicity” value is 8.81%.

Take `CCCC(=O)OCCc1ccccc1`: the “activity change, negative = cytotoxicity” value is 1.16%.

For `Cc1cc(-c2ccc(N=Nc3cc(S(=O)(=O)O)c4ccccc4c3N)c(C)c2)ccc1N=Nc1cc(S(=O)(=O)O)c2ccccc2c1N`, the “activity change, negative = cytotoxicity” value was -10.7%.

As to `CCOC(=O)NNc1ccc(N(CC)CC(C)O)nn1` (stereo not given), the “activity change, negative = cytotoxicity” value is -2.12% [at 42.5 µM].

`Cc1ccc(C(=O)O)cc1`: the “activity change, negative = cytotoxicity” value was 9.13%.

Take `COc1c(C)c2c(c(O)c1C/C=C(\C)CCC(=O)OCCN1CCOCC1)C(=O)OC2`: the “activity change, negative = cytotoxicity” value was -16% [at 42.5 µM].

In the case of `Cc1cccc2cccnc12`, the “activity change, negative = cytotoxicity” value was 4.79%.

For the compound `O=C1C(c2[nH]c3ccc(S(=O)(=O)O)cc3c2O)=Nc2ccc(S(=O)(=O)O)cc21`, the “activity change, negative = cytotoxicity” value was -5.26%.

As for `CCCCCCCC/C=C\CCCCCCCCN`, the “activity change, negative = cytotoxicity” value was -1.21% [at 42.5 µM].

As for `COc1cccc2c1C(=O)c1c(O)c3c(c(O)c1C2=O)C[C@@](O)(C(C)=O)C[C@@H]3O[C@H]1C[C@H](N)[C@H](O)[C@H](C)O1`, the Potency is 30.8 µM (active) and 4.22 µM (active).

With `COC1=C(OC)C(=O)C(CCCCCCCCCCO)=C(C)C1=O`, the “activity change, negative = cytotoxicity” value is -1.6% [at 42.5 µM].

For the compound `COCCOc1cc2cc(C(=O)NC3CCN(C(C)C)CC3)n(CC(=O)Nc3ccc(Cl)cn3)c2cn1`, the “activity change, negative = cytotoxicity” value is 0.748%.

For `CCC(CC)(CC(=O)Nc1cccc(/C=C/c2nc(C3CCC3)cs2)c1)C(=O)O`, the “activity change, negative = cytotoxicity” value is -4.65% [at 42.5 µM].

As to `O=C1CCCCCCCCCCCCCCCO1`, the “activity change, negative = cytotoxicity” value is 1.11%.

In the case of `CC(=O)[C@H]1CC[C@H]2[C@@H]3CCC4=CC(=O)CC[C@]4(C)[C@H]3CC[C@]12C`, the “activity change, negative = cytotoxicity” value was -3.23%.

For `CC1(C)CCC[C@]2(C)[C@H]3CC(=O)O[C@]3(C)CC[C@@H]12`, the “activity change, negative = cytotoxicity” value is 1.36%.

As for `Cc1cc(C(C)(C)C)cc(C)c1CC1=NCCN1`, the “activity change, negative = cytotoxicity” value was -0.552% [at 42.5 µM].

Turning to `CC(C)OC(=O)C(O)(CC(=O)O)CC(=O)O`, the “activity change, negative = cytotoxicity” value was 0.98%.

Regarding `CC(=O)Oc1cc2c(s1)CCN(C(C(=O)C1CC1)c1ccccc1F)C2` (stereo not given), the “activity change, negative = cytotoxicity” value was 6.17% [at 42.5 µM].

Turning to `O[C@@H]([C@H](O)[C@H](O)CBr)[C@H](O)CBr`, the “activity change, negative = cytotoxicity” value is 6.75%.

In the case of `Cc1cccc(C)c1NC(=O)c1ccc(N)cc1`, the “activity change, negative = cytotoxicity” value was 4.59% [at 42.5 µM].

For the compound `Cc1cc(-n2nc3ccc(Cl)cc3n2)c(O)c(C(C)(C)C)c1`, the “activity change, negative = cytotoxicity” value is -0.41% [at 42.5 µM].

Consider `CCCCCc1ccc(Cl)cc1`, for which the “activity change, negative = cytotoxicity” value is -2.13%.

Regarding `CC[C@H](C)COC(=O)/C=C/c1ccc(N=Cc2ccc(OC)cc2)cc1`, the “activity change, negative = cytotoxicity” value is -14.3%.

For `CCCCCCCCCCCC(=O)OCC(C)OC(=O)CCCCC(=O)O` (stereo not given), the “activity change, negative = cytotoxicity” value was 4.82% [at 42.5 µM].
